Shown are actives, neighbours in structure and some others; about 11% of the full set was active somewhere.
ERK AVP block = vasopressin-driven ERK pathway inhibition; HEK293-V1b, vasopressin-stimulated pERK AlphaScreen; AID 995; Potency, µM (doses to about 57.5 µM), for the others: at the top dose activity, negative = inhibition, usual class: inhibitors; 72,000 tested, 0.99% active; further: nearly all actives have a fitted effect of over 55% in size
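Phosphorylated ERK1/2 detected via AlphaScreen bead proximity in lysates of V1b-expressing HEK293 cells given 25 nM vasopressin for 5 min after 30 min compound exposure (37 °C). AC50 from Hill equation; basal DMSO 0%, vasopressin 100%.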
ALOX15 inhib = 15-hLO (ALOX15) enzyme inhibition | P16050 | purified 15hLO-1, xylenol orange hydroperoxide absorbance | Potency, µM (highest dose often 57.1 µM), for the others: at the top dose activity change, negative = inhibition, hits mostly inhibitors | 74,000 tested, 1.4% active; further: nearly all actives have a fitted effect of over 55% in size
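Purified human 15hLO-1 (40 nM) in 25 mM Hepes pH 7.5, 0.01% Triton X-100, preincubated 15 min RT with compound, then 50 uM arachidonic acid for 6 min. Hydroperoxide read by ferrous/xylenol orange, 30 min; 573/405 nm absorbance ratio gave progress.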
HSD17B inhib = inhibitors of human HSD17B10 dehydrogenase. Q99714. recombinant HSD17B10, NADH fluorescence kinetic. Potency, µM (titrated, usually from 57.1 µM), for the others: top-dose activity change, negative = inhibition, most hits filed as inhibitors. 75,000 tested, 7.6% active. AID 893;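 further: the protocol describes HADH2 (HSD17B10) and not the HSD17B4 of the title; nearly all actives have a fitted effect of over 70% in size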
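His-tagged E. coli-expressed HADH2 at 20 nM in 100 mM Tris-HCl pH 9.0 with 0.01 % Tween-20, preincubated 15 min with compound at room temperature. Reaction with 1 mM NAD+ and 90 uM beta-hydroxybutyryl coenzyme A; NADH fluorescence (360/450 nm) read kinetically over 4 min, last minus first point.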
PK Bst = alters activity of Bacillus stearothermophilus pyruvate kinase. AID 361. purified pyruvate kinase, luminescence ATP production; ribose 5-phosphate activator present at AC10. Potency, µM. 51,000 tested, 1.2% active; in the data active means potency below about 11 µM; inconclusive means mostly about 12 µM to 25 µM;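 the screen sought inhibitors and activators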;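 further: scaled between full activation by ribose 5 phosphate and full inhibition by luteolin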
Luciferase inh = inhibitors of firefly luciferase. purified firefly luciferase, luminescence, 8 min. Potency, µM (top dose mostly 57.1 µM), without a hit: at the highest dose activity change, negative = inhibition, actives largely listed as inhibitors. 72,000 tested, 2.2% active; further: nearly all actives have a fitted effect of over 40% in size
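Compounds were tested as concentration series (qHTS) against purified P. pyralis luciferase with luciferin and 10 uM ATP in 50 mM imidazole pH 7.2, 50 mM KCl, 7 mM MgCl2, 0.01% Tween 20, 0.05% BSA. Luminescence was read after 8 min at ambient temperature.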
HADH2 inh = inhibitors of human HADH2 dehydrogenase; Potency, µM (doses to about 57.1 µM), without a hit: at the highest dose activity change, negative = inhibition, most hits filed as inhibitors; 73,000 tested, 3.4% active; recombinant HADH2, NADH fluorescence, beta-hydroxybutyryl-CoA; Q99714; further: nearly all actives have a fitted effect of over 60% in size
Target sequence (Q99714 whole entry, looked up, one chain of several): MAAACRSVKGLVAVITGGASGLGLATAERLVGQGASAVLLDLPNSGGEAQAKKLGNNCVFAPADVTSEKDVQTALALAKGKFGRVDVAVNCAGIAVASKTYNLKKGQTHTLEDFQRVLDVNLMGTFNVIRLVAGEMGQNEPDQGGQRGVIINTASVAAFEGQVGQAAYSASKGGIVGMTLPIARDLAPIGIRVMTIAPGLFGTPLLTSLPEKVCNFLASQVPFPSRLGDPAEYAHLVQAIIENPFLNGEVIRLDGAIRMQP
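20 nM HADH2 + cpd, 15 min RT; add 1 mM NAD+/90 uM beta-hydroxybutyryl-CoA; kinetic fluorescence 360/450 nm, 4 min. Tris-HCl pH 9.0, 0.01% Tween-20.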
An asterisk follows results filed as active; ? = inconclusive; nt = not tested or not shown; ! = not confirmed by another sample; [ ] = dose if it differs, or a comment. Unless noted, the call rests on the fitted dose curve; in most records, active means well fitted curve in the direction sought with a large enough effect; inconclusive means small, poorly fitted or top-dose-only effect, or another doubt; inactive means no such curve, though single readings can be large; an effect the other way counts as inactive or inconclusive. Unless noted, on the % scale 0 is the no-effect control and ±100 the full control effect; potency means the concentration at half of the fitted maximal effect.

SMILES	ERK AVP block	ALOX15 inhib	HSD17B inhib	PK Bst	Luciferase inh	HADH2 inh
Cc1nc2c(C(=O)NCc3ccco3)cnn2c(C)c1Cc1ccc(F)cc1Cl	-15%	-28%	32µM*	>57	5%	?
CCc1cc(-c2[nH]ncc2-c2ccc3c(c2)OCO3)c(O)cc1O	?	25µM*	?	>57	1%	-5%
CCOC(=O)CCSc1nc2c(c(C(F)(F)F)c1C#N)CCC2	51%	-3%	32µM*	>57	0%	-6%
NC(=O)CCc1c[nH]c2ccccc12	-11%	3%	-3%	nt	-1%	8%
Cc1nn2c(c1-c1ccccc1)NC1=C(C(=O)CCC1)C2c1cccnc1 (stereo not given)	7%	-1%	3.2µM*	>57	1%	?
COc1ccc2nc(CC(C)(C)CC(=O)O)c[n+]([O-])c2c1	-10%	8%	25µM*	>57	-2%	2%
Nc1ccn([C@@H]2O[C@@H](CO)[C@@H](O)[C@H]2O)c(=O)n1	-1%	7%	5%	nt	3%	10%
COC(=O)NC(/C(C(=O)OC)=C(\C)NCc1ccccc1)c1cccc(F)c1 (stereo not given)	17%[11.5 µM]	?	2%[11.4 µM]	nt	nt	23%[11.4 µM]
CO[C@@H]1COC(=O)C/C=C\[C@@H](C)COC(=O)[C@H](COCc2ccccc2)NC(=O)C/C=C\[C@H]1C	8%[11.5 µM]	4%[11.4 µM]	4%[11.4 µM]	nt	1%[11.4 µM]	11%[11.4 µM]
O=c1cc(-c2ccccc2)c2ccc(O)c(CN3CCCCC3)c2o1	-23%	-5%	?	>57	1%	-2%
S=c1[nH]nc(-c2ccco2)n1-c1cccc2ccccc12	-23%	-5%	-11%	?	2%	-21%
COc1ccc(CNc2ncnc3ccc(-c4ccoc4)cc23)c(OC)c1	?	4%	?	nt	0%[2.29 µM]	-4%
O=C1NC(=S)SC1=C1CCCCCC1	-17%	?	?	>57	4%	25µM*
C/C=C/OC(=O)NC(c1cccc(C)c1)[C@@]1(C(=O)OCC)CCCC1=O (stereo not given in full)	28%[11.5 µM]	-5%[11.4 µM]	-4%[11.4 µM]	nt	nt	-3%[11.4 µM]
COc1ccc(-c2nc3cnc(N4CCOCC4)nc3n(C3CC3)c2=O)cc1	-12%	-1%	16µM*	nt	0%[11.4 µM]	17%
CC(C)=C[C@H]1[C@@H](COC(=O)c2ccccc2Cl)C1(C)C	-7%[11.5 µM]	7%[11.4 µM]	0%[11.4 µM]	nt	-1%[11.4 µM]	-6%[11.4 µM]
COc1ccc2[nH]c(=O)c(CN(C(=O)c3ccncc3)C(C)(C)C)cc2c1	-25%	-6%	?	>57	1%	6%
Cc1cc(=S)[nH]c2ccccc12	-10%	?	-11%	>57	0%	?
CSc1nc2nc(C)cc(-c3ccccc3)n2n1	-30%	1%	32µM*	>57	1%	?
CC1CCCCN1C(=O)C12CCC(C)(C(=O)C1)C2(C)C (stereo not given)	nt	14%	1%	nt	nt	-5%
O=C(C1CCN(c2ccc(N3CCOCC3)nn2)CC1)N1CCN(c2ccc(F)cc2)CC1	-8%	12%	32µM*	>57	-2%	?
O=C(CCCOc1ccccc1)N1CCN(c2ccccn2)CC1	25µM*	-4%	?	nt	?	-26%
CCCn1c(-c2ccccc2)nc2c(=O)n(C)c(=O)[nH]c21	nt	2%	32µM*	nt	nt	13µM*
CCc1c(C)sc(NC(=O)c2cccs2)c1C(=O)OC(C)C	106%	-1%	32µM*	nt	2%	-6%
Cc1cnc(CNc2ncnc3ccc(-c4ccccc4Cl)cc23)cn1	20µM*	4%	7%	nt	-1%[2.29 µM]	0%
SMILES	ERK AVP block	ALOX15 inhib	HSD17B inhib	PK Bst	Luciferase inh	HADH2 inh
CC1=C(C#N)C(C)C2=C(CC(C)(C)CC2=O)N1 (stereo not given)	-3%	-4%	32µM*	nt	4%	?
C/C(=N/Nc1ccc2ccccc2n1)c1ccccc1O	-23%[11.5 µM]	13%[11.4 µM]	-1%[11.4 µM]	nt	1.3µM*	-3%[11.4 µM]
CC(C)[C@@H]1O[C@H](/C=C\c2ccccc2)OCC1(C)C	1%[11.5 µM]	-1%[11.4 µM]	2%[11.4 µM]	nt	0%[11.4 µM]	12%[11.4 µM]
O=C(O)[C@H]([C@H]1NCCS1)N1C(=O)c2ccccc2C1=O	-25%[11.5 µM]	3%[11.4 µM]	11%[11.4 µM]	nt	0%[11.4 µM]	-6%[11.4 µM]
COc1ccc(-c2cc(-c3cc(F)ccc3O)[nH]n2)cc1OC	32µM*	?	-18%	9.6*	13µM*	9%
C/C(CCN1CCCCc2nc(C)c(C)cc21)=N\OC[C@@H](O)[C@@H]1O[C@@H]2OC(C)(C)O[C@@H]2[C@H]1O	-9%[11.5 µM]	-6%[11.4 µM]	1%[11.4 µM]	nt	2%[11.4 µM]	8%[11.4 µM]
COc1ccc(C2C(C(=O)Nc3cc(C)on3)c3ccccc3C(=O)N2C)cc1 (stereo not given)	11%	-2%	-12%	>57	-1%	0%
CCOc1ccc(/C(=N\O)C(C)NO)cc1 (stereo not given)	-13%	-13%	-10%	nt	2%	-26%
O=C(CNC(=O)c1ccc(Br)o1)Nc1cccc(-c2cnc3ccccc3n2)c1	?	-5%	6%	>57	-2%	18%
FC(F)(F)c1ccccc1-c1cncnc1NCCN1CCOCC1	-10%	9%	0%	nt	-12%[2.29 µM]	-14%
CC(C)c1ccc2c(c1)CC[C@@H]1[C@@](C)(CN)CCC[C@@]21C	nt	nt	nt	nt	1%[11.4 µM]	4%
CSc1nc(-c2ccco2)cc(-c2ccccc2)c1C#N	18%	-17%	?	>57	1%	-8%
CCc1cc2c(=O)c(Oc3ccccc3)c(C)oc2cc1O	?	-3%	32µM*	nt	2%	25µM*
CC(c1ccccc1)N1CC(C(=O)N2CCN(c3ccccc3)CC2)CC1=O (stereo not given)	25µM*	-26%	0%	nt	7%	11%
O=C(CCc1ccc(O)cc1)c1c(O)cc(O)cc1O	?	-10%[25.6 µM]	25µM*!	nt	1%[11.4 µM]	?
O=C(/C=C\Nc1ccccn1)c1ccc(Cl)cc1	18%	-8%	-17%	nt	1.3µM*	-5%
NC(=O)c1c(NC(=O)CSc2nnc(Cc3ccccc3)n2Cc2ccco2)sc2c1CCC2	-21%	?	32µM*	>57	-5%	?
COc1ccc(CNc2nc(-c3ccc(N(C)C)cc3)nc3ccccc23)c(OC)c1	-14%	10µM*	3.2µM*	nt	-4%[2.29 µM]	3.2µM*
COc1ccc(Cc2noc(-c3ccc(C)cc3)n2)cc1	94%	8%	0%	nt	-2%	2%
